Screening data as filed in PubChem.
Hits are enriched below; roughly 27% of the tested compounds scored in any of these assays.
CYP2C19 act = human CYP2C19 activators, primary screen, biochemical, luminescence; recombinant CYP2C19, luciferin-H EGE luminescence; active compounds read high; 0 = fully inhibited enzyme, 1 = untreated enzyme; activation factor at 5 µM; 96,000 tested, under 10 active;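 active = activation factor of at least 2 at 5 µM in the primary screen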;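 note: 0 = wells with 2.5 mM tranylcypromine and 1 = vehicle-only wells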
CYP2C9 inhib = blockers of cytochrome P450 2C9 activity – biochemical, luminescence, ADME assay, primary screen; P11712; CYP2C9 Supersomes, luciferin-H conversion; inhibition, % at 5 µM; 96,000 compounds, 20% hits;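 active = blocking of liver enzyme CYP2C9 beyond about 50% at 5 µM, limit read from the data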
CYP2C9 act = human CYP2C9 activators, primary screen, biochemical, luminescence; Cytochrome P450 2C9 (Homo sapiens), P11712; recombinant CYP2C9, luciferin-H conversion; active compounds read high; factor 1 = untreated enzyme, 0 = blocked; activation factor at 5 µM; 96,000 compounds, 1.4% hits; AID 1024, 2008;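 active = activation factor of 2 or more for CYP2C9 at a 5 µM dose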;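 note: 0 = sulfaphenazole-blocked wells and 1 = vehicle-only wells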
EphB4 ephrin blk = EphB4-ephrin-B2 interaction antagonists, primary screen, biochemical, TNYL-RAW peptide probe, fluorescence polarization; EphB4 LBD / TNYL-RAW-Alexa532 peptide; inhibition, % at 7 µM; 97,000 compounds, 0.15% hits; AID 720, 2007;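 active = inhibition above the screen-wide mean inhibition plus 3 SD, cut at about 15% in these data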;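 note: 0% = DMSO wells and 100% = excess unlabeled TNYL-RAW peptide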
Target sequence (P54760 whole entry, looked up, the tested form may be a part): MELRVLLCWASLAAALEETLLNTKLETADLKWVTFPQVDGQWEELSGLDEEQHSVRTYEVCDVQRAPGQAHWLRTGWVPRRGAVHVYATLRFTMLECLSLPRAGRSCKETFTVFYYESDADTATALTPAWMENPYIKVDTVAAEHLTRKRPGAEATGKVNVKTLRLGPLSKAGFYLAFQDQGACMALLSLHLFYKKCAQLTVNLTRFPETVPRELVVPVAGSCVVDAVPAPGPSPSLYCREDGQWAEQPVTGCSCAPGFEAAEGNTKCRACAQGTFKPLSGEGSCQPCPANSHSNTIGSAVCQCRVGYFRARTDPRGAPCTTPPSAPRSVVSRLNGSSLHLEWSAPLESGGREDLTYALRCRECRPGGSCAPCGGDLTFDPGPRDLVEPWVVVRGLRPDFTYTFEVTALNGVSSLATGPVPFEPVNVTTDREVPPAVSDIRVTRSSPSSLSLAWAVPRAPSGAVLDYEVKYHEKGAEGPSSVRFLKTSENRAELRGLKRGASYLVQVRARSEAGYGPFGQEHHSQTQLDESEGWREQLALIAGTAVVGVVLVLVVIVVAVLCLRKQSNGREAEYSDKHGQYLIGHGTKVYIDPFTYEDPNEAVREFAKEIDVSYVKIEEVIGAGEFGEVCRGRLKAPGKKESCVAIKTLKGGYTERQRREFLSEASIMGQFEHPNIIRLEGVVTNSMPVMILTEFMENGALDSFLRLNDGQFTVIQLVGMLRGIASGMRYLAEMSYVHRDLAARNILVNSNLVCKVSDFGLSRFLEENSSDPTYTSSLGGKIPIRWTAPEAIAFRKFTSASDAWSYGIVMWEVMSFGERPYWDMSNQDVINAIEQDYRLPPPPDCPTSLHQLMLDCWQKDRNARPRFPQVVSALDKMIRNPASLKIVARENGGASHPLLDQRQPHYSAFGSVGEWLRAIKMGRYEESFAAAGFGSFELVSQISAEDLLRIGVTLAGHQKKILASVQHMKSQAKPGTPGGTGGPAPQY
CYP2C19 inh = blockers of cytochrome P450 2C19 activity – biochemical, luminescence, ADME assay, primary screen. P33261. CYP2C19 Supersomes, luciferin-H EGE luminescence, 30 min. inhibition, % at 5 µM. 96,000 compounds, 21% hits;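 active = CYP2C19 inhibition above a set limit at 5 µM in the primary screen, cut at about 50% in these data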;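 note: plate controls were negative control wells for no effect and 2.5 mM tranylcypromine positive control for full effect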
An asterisk follows results filed as active; . = no result shown.

SMILES	CYP2C19 act	CYP2C9 inhib	CYP2C9 act	EphB4 ephrin blk	CYP2C19 inh
O=C(CSc1nc2c(c(C(F)(F)F)n1)CCc1ccccc1-2)NCc1ccc(F)cc1	.	.	.	-3.1	.
CCOc1ccc(S(=O)(=O)Nc2ccccc2SC)cc1	0.3	-90.0	1.9	9.9	66.7*
COc1ccc(S(=O)(=O)N(C)CC(=O)N2CCCCCC2)cc1OC	0.6	-52.4	1.5	-5.9	43.5
O=C(c1cc(S(=O)(=O)N2CCCCC2)c(Cl)cc1N1CCOCC1)N1CCOCC1	1	18.1	0.8	6.9	1.0
O=C(COC(=O)CCC(=O)c1cccs1)Nc1cc(S(=O)(=O)N2CCOCC2)ccc1Cl	0.5	79.8*	0.2	1.5	45.9
COc1ccc(Br)c(/C=N/NC(=O)COc2ccc(-c3ccccc3)cc2)c1	0.8	37.7	0.6	3.5	24.6
CCC(=O)N/C(=N/c1nc(C)cc(C)n1)Nc1cccc(OC)c1	0.9	17.0	0.8	-3.5	14.1
c1ccc(Cc2nn3c(C4COc5ccccc5O4)nnc3s2)cc1 (stereo not drawn)	0.5	54.6*	0.5	6.4	54.4*
C/C(N)=C(/C#N)C(=O)COC(=O)CCS(=O)(=O)c1ccccc1	0.7	5.4	0.9	7.1	26.7
CCOC(=O)c1sc(NC(=O)CSc2nc3c(cc2C#N)CCCCC3)c(C#N)c1C	1.1	21.5	0.8	9.4	-11.8
CCc1nnc(NC(=O)C2Cc3ccccc3CN2S(=O)(=O)c2ccc(C)cc2)s1 (stereo not drawn)	0	63.8*	0.4	7.0	98.8*
COc1ccccc1Oc1nc2c(c(=O)n(Cc3ccccc3F)c(=O)n2C)n1C	0.4	-9.7	1.1	5.4	59.7*
O=C1C2C3C=CC([C@@H]2C(=O)N1C1CCCCC1)[C@H]1C(=O)N(C2CCCCC2)C(=O)C31 (stereo partly drawn)	0.9	-0.3	1	7.7	6.2
Cc1ccc2oc3nc(C)c(C(=O)Nc4cccc(C(F)(F)F)c4)cc3c(=O)c2c1	0.7	88.4*	0.1	1.2	26.5
CC(Nc1cc(N2CCN(C(=O)C(C)(C)C)CC2)ccc1[N+](=O)[O-])c1ccccc1 (stereo not drawn)	0.4	50.2*	0.5	2.6	56.4*
CCOC(=O)C1=C(C)N=C2SCCC(=O)N2C1c1ccc(C(=O)OC)cc1 (stereo not drawn)	0.3	21.6	0.8	-1.4	67.5*
COCCn1nnnc1C(CC(C)C)N1CCN(c2cccc(OC)c2)CC1 (stereo not drawn)	0.2	75.2*	0.2	.	81.4*
CCOC(=O)c1c(C)nc(-c2ccccc2)nc1NC(C)=O	0.7	30.9	0.7	3.5	26.3
CCC(C)SCc1nc2ccccc2[nH]1 (stereo not drawn)	0.1	36.1	0.6	.	93.1*
COc1ccccc1NC(=O)COc1cccc(-n2cnnn2)c1	0.6	-88.1	1.9	.	41.5
Cc1cc2ncn(CC(O)COc3cccc(C(=O)O)c3)c2cc1C (stereo not drawn)	1.1	-15.7	1.2	-7.2	-13.4
Cc1ccccc1NC(=O)c1ccc2c(c1)OCCO2	1.1	-10.7	1.1	-3.5	-6.9
CC(C)COC(=O)Cc1c(O)c2ccccc2[nH]c1=O	1	21.5	0.8	2.0	4.9
CCOC(=O)Cc1csc(NC(=O)CSc2nc(N)c3c(C)c(C)sc3n2)n1	0.8	58.7*	0.4	-11.2	19.3
Cc1onc(-c2ccccc2)c1C(=O)NCc1cccnc1	0.4	25.2	0.7	.	58.7*
SMILES	CYP2C19 act	CYP2C9 inhib	CYP2C9 act	EphB4 ephrin blk	CYP2C19 inh
CCN(CC)C(=O)CSc1nnc([C@H](Cc2c[nH]c3ccccc23)NC(=O)OC(C)(C)C)o1	0.5	62.4*	0.4	-4.0	53.1*
CCOC(=O)N1CCN(C(=O)CN(Cc2ccc(Cl)cc2)S(=O)(=O)c2ccc(C)cc2)CC1	0	90.2*	0.1	-1.3	96.1*
CC(C)NS(=O)(=O)c1ccc(NC(=O)CCc2ccccc2)cc1	0.8	41.7	0.6	-2.3	21.8
CS(=O)(=O)N1CCN(CC2CC3C=CC2C3)CC1 (stereo not drawn)	1	-0.9	1	-3.8	4.8
CCCCCNc1nc(NCCCO)c(C#N)c2c1CN(C)CC2	0.8	54.3*	0.5	-3.3	23.9
Cc1ccc(S(=O)(=O)Nc2ccc3nc(-c4cccn4C)[nH]c3c2)cc1	0	100.0*	0	-1.7	100.0*
COCCN1Cc2cccc(C(=O)NC(C)c3cccs3)c2C1=O (stereo not drawn)	0.4	28.4	0.7	9.2	63.3*
COc1ccc(Cl)cc1S(=O)(=O)N1CCN(C(=O)c2ccco2)CC1	0.1	-12.0	1.1	-1.4	94.4*
Cc1ccc(C(=O)COC(=O)CNC(=O)C(c2ccccc2)c2ccccc2)cc1[N+](=O)[O-]	0.7	-20.5	1.2	4.8	30.5
COC(=O)c1ccc(CSc2ncn[nH]2)o1	0.8	-10.4	1.1	-1.6	23.5
Cc1ccc(Nc2nc(Nc3ccc(C)cc3)nc(SC3=NCCS3)n2)cc1	0.5	86.0*	0.1	-4.5	49.8
COc1ccc2nc(SCC(=O)Nc3ccccc3C#N)[nH]c2c1	0.6	67.1*	0.3	6.6	37.7
COc1cc2ccccc2cc1C(=O)Nc1cccnc1	0.6	31.5	0.7	2.1	43.8
COc1ccc2[nH]c(=O)c(CN(C(=O)COc3ccccc3)C(C)C)cc2c1	0.6	33.0	0.7	5.5	38.2
CCCc1nc2c(nnn2Cc2ccccc2)c(=O)[nH]1	0.2	0.5	1	2.2	78.5*
CCOc1ccc(C(=O)N(CN2CCCC2=O)c2ccccc2)cc1	1.1	12.2	0.9	-1.7	-14.0
CCOC(=O)c1c(C)[nH]c(C(=O)COC(=O)CSC)c1C	0.6	56.5*	0.4	5.6	40.6
CCOC(=O)C1=C(C)NC2=C(C(=O)CCC2)C1c1coc2ccccc2c1=O (stereo not drawn)	0.4	68.5*	0.3	5.7	64.6*
COC(=O)CSc1nc(-c2ccccc2)c2c(c1C#N)CCCC2	0	68.7*	0.3	5.2	97.2*
Clc1cc(NCc2cccs2)ccc1N1CCOCC1	0.1	80.8*	0.2	5.2	93.8*
CCC(C)(C)n1nnnc1C(c1cc(OC)c(OC)c(OC)c1)N1CCN(c2ccccc2)CC1 (stereo not drawn)	0.8	6.5	0.9	-7.1	24.5
CCOC(=O)N1CCN(C(=O)C(CC(C)C)NS(=O)(=O)c2ccc3c(c2)oc(=O)n3C)CC1 (stereo not drawn)	0.8	10.5	0.9	4.5	18.9
COc1ccccc1-c1cn(S(=O)(=O)c2ccc(F)cc2)nc1N	0	86.1*	0.1	-7.7	96.7*
CCOC(=O)Cc1csc(NC(=O)c2cccc(OC)c2)n1	0.7	65.0*	0.3	3.3	27.0
COc1cccc(-n2nnnc2SCC(=O)Nc2nc3c(s2)CCCC3)c1	.	.	.	-5.2	.
CC(C)c1cc(C(=O)Nc2cc(Cl)ccc2O)no1	0.9	50.1*	0.5	9.6	13.5
Cc1ccc(CC(=O)NCCCc2ccccc2)cc1	0.2	85.3*	0.1	-6.1	78.9*
CCC(CC)c1nnc(NC(=O)c2ccc3ccccc3n2)s1	.	.	.	2.4	.
Cc1cc(=O)n(C)c(=O)n1CCCCCN1CCCC1	1.2	-14.0	1.1	-11.1	-17.3
